Here are results for 7 compounds from ChEMBL document CHEMBL2218924, “A broad activity screen in support of a chemogenomic map for kinase signalling research and drug discovery” (Biochem J, 2013).

The structures appear in SMILES notation.

Experiment [1] addresses T1, Casein kinase II (Homo sapiens) (UniProt P67870+P68400+P19784). The conditions noted are these: at 1 µM.
The target of experiment [2] is T1, Casein kinase II (Homo sapiens). The conditions noted are these: at 10 µM.
Experiment [3] concerns the target Casein kinase II subunit alpha' (Homo sapiens) (UniProt P19784). The conditions noted are these: at 1 µM.
For experiment [4] the target is unchanged. The conditions noted are these: at 10 µM.
The target in experiment [5] is Dual specificity protein kinase CLK2 (Homo sapiens) (UniProt P49760). The conditions noted are these: at 1 µM.
Experiment [6] has the same target. The conditions noted are these: at 10 µM.
The target of experiment [7] is Dual specificity protein kinase CLK3 (Homo sapiens) (UniProt P49761). The conditions noted are these: at 1 µM.
The target is the same in experiment [8]. The conditions noted are these: at 10 µM.
Experiment [9] deals with Tyrosine-protein kinase CSK (Homo sapiens) (UniProt P41240). The conditions noted are these: at 1 µM.
Experiment [10] has the same target. The conditions noted are these: at 10 µM.
Experiment [11] has as its target Calcium/calmodulin-dependent protein kinase type 1 (Homo sapiens) (UniProt Q14012). The conditions noted are these: at 1 µM.
The target is the same in experiment [12]. The conditions noted are these: at 10 µM.
For experiment [13], the target named is Calcium/calmodulin-dependent protein kinase type II subunit beta (Homo sapiens) (UniProt Q13554). The conditions noted are these: at 1 µM.
Experiment [14] has the same target. The conditions noted are these: at 10 µM.
In experiment [15] the target is Calcium/calmodulin-dependent protein kinase type II subunit gamma (Homo sapiens) (UniProt Q13555). The conditions noted are these: at 1 µM.
Experiment [16] has the same target. The conditions noted are these: at 10 µM.
Experiment [17] addresses Calcium/calmodulin-dependent protein kinase type II subunit delta (Homo sapiens) (UniProt Q13557). The conditions noted are these: at 1 µM.
Experiment [18] has the same target. The conditions noted are these: at 10 µM.
For experiment [19], the target named is T2, Calcium/calmodulin-dependent protein kinase type IV (Homo sapiens) (UniProt Q16566).
T2 sequence (whole entry): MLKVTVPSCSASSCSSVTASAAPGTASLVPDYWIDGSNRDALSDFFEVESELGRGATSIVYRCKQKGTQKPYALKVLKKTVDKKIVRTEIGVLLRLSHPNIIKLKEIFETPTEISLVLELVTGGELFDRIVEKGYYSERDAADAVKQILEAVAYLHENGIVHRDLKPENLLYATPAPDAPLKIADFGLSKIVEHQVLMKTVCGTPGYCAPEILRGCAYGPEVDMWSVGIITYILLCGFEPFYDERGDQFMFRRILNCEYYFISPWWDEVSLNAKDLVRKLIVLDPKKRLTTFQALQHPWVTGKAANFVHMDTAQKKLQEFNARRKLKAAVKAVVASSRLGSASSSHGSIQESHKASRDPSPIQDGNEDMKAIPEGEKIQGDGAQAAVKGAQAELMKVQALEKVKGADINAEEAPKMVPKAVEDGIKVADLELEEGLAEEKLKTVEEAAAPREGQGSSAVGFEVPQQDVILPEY
The conditions noted are these: at 1 µM.

Experiment [20] addresses T2, Calcium/calmodulin-dependent protein kinase type IV (Homo sapiens). The conditions noted are these: at 10 µM.

Calcium/calmodulin-dependent protein kinase type II subunit beta (Homo sapiens), sequence (Q13554 whole entry): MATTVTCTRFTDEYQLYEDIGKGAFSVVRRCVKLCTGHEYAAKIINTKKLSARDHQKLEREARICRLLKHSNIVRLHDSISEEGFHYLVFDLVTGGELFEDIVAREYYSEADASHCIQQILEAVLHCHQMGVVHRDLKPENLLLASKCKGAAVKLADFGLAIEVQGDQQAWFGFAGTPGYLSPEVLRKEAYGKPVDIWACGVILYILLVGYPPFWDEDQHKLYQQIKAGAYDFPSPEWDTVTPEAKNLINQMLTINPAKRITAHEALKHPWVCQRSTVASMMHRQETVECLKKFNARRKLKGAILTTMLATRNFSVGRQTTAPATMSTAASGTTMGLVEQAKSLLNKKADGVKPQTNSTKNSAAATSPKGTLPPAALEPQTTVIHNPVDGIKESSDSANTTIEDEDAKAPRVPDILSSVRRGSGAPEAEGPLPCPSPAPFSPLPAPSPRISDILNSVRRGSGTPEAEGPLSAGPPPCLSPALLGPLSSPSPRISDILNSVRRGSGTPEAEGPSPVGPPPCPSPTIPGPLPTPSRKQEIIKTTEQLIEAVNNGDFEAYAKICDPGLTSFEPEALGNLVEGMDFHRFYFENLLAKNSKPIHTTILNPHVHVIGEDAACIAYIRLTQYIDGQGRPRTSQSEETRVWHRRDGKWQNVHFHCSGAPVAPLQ
Tyrosine-protein kinase CSK (Homo sapiens), sequence (P41240 2-450 limits assumed): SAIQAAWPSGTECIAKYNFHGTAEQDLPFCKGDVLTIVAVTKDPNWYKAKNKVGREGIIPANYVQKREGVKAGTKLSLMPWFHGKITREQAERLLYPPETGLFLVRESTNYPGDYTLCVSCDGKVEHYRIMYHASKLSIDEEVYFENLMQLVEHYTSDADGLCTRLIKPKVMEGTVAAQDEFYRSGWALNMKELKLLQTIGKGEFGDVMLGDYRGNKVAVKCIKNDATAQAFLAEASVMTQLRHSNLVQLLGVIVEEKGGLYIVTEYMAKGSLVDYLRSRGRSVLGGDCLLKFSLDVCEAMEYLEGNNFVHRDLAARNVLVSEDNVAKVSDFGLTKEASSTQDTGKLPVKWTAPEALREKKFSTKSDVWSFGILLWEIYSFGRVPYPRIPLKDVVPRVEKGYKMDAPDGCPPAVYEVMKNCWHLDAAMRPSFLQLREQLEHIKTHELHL
Dual specificity protein kinase CLK2 (Homo sapiens), sequence (P49760 whole entry, looked up): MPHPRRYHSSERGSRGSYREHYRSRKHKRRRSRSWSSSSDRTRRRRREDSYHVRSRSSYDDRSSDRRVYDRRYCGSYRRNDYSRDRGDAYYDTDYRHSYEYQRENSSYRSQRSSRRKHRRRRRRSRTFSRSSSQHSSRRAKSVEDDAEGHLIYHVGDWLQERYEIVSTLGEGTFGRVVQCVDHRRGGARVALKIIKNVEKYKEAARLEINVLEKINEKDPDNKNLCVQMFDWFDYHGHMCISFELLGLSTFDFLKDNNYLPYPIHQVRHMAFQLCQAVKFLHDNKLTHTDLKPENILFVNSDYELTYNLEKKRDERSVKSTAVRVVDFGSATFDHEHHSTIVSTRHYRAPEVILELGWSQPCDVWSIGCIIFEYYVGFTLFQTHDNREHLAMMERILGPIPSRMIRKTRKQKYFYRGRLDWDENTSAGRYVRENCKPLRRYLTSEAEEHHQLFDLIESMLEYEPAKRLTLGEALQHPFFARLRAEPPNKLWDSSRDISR
Casein kinase II subunit alpha' (Homo sapiens), sequence (P19784 whole entry, looked up): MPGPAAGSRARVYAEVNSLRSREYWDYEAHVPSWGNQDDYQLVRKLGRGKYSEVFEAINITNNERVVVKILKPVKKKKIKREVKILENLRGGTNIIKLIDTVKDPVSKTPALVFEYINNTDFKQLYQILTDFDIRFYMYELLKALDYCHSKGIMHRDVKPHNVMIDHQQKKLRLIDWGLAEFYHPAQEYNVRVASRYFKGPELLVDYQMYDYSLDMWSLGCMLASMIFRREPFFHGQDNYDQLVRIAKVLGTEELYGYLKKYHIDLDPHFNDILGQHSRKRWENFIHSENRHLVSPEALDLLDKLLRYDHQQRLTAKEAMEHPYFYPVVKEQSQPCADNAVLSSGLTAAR
T1 sequence (P19784 whole entry, looked up): as above
T1 sequence (P67870 whole entry, looked up): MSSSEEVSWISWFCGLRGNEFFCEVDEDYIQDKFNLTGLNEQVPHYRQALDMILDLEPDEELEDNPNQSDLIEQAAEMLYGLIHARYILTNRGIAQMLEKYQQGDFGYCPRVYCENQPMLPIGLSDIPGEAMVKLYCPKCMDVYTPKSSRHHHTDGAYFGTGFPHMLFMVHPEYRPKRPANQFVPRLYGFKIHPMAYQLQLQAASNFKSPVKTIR
T1 sequence (P68400 whole entry, looked up): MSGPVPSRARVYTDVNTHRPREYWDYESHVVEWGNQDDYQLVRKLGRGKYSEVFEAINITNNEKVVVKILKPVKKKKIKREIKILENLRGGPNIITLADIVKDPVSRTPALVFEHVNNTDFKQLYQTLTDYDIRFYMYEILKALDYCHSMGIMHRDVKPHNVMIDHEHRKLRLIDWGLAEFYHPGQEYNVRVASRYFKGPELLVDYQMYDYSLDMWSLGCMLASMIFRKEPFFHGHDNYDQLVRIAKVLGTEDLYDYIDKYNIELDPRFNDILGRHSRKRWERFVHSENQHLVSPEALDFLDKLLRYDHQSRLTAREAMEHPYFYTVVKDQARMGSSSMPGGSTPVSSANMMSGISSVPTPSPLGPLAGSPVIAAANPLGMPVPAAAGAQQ
Dual specificity protein kinase CLK3 (Homo sapiens), sequence (P49761 whole entry, looked up): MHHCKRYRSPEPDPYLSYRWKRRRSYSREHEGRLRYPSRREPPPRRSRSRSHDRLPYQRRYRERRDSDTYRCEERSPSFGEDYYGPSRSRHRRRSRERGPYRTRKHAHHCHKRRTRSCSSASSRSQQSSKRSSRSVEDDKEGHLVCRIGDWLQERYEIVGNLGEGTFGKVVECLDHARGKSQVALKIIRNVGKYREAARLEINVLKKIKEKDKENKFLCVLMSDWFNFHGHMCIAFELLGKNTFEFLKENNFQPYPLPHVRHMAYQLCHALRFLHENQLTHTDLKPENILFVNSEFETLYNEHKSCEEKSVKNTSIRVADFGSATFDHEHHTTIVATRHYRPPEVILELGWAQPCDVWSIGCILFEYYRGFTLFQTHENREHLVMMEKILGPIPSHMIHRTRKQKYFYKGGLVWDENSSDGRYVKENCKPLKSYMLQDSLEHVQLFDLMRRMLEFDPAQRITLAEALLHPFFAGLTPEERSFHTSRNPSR
Calcium/calmodulin-dependent protein kinase type II subunit gamma (Homo sapiens), sequence (Q13555 whole entry): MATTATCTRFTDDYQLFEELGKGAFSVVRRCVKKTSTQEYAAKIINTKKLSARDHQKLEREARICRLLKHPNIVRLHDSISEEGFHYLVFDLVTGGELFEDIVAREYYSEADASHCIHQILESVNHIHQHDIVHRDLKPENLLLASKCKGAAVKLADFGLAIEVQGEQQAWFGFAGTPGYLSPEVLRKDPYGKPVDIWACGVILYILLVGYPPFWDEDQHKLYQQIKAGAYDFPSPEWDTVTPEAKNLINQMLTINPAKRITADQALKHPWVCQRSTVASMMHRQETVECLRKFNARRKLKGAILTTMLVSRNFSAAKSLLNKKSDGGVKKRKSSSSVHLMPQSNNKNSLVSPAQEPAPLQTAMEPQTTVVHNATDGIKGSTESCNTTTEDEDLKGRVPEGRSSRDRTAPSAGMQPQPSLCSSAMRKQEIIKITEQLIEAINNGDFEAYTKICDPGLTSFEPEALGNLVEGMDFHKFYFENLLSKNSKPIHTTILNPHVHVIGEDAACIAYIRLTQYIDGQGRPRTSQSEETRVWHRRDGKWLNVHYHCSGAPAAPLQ
Calcium/calmodulin-dependent protein kinase type II subunit delta (Homo sapiens), sequence (Q13557 whole entry): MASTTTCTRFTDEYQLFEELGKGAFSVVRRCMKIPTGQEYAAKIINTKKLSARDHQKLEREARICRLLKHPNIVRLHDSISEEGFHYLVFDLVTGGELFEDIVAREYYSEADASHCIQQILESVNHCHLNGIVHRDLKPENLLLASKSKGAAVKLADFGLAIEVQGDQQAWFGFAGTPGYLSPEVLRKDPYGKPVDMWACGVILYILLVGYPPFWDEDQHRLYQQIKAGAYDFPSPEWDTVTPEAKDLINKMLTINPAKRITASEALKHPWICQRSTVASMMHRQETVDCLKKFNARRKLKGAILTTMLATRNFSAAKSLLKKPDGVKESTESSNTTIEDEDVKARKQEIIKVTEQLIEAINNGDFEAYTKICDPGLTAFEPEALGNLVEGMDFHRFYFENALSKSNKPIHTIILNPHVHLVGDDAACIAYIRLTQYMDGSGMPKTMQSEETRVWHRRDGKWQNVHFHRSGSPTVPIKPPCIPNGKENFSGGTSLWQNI
Calcium/calmodulin-dependent protein kinase type 1 (Homo sapiens), sequence (Q14012 whole entry, looked up): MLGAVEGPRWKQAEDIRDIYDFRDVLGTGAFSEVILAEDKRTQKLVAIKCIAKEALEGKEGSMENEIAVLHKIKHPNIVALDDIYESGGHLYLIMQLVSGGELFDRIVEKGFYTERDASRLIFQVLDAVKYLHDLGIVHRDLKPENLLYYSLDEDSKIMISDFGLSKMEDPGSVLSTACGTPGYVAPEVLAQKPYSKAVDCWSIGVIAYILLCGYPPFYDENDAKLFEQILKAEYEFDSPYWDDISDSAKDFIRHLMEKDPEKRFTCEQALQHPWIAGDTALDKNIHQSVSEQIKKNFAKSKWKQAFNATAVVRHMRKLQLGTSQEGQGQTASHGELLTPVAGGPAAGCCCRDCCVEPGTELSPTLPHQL

Turning to `CC(C)n1cnc2c(NCc3ccccc3)nc(NCCCO)nc21`, the residual activity in experiment [1] stood at 102%; in [2], 94%; in experiment [3], 110%; in experiment [4], 108%; in experiment [5], 53%; in [6] it was 14%. The residual activity worked out at 88% in experiment [7]; 67% in [8]; 104% in [9]; 100% in experiment [10]; 80% in experiment [11]; 68% in [12]. In addition, the residual activity in experiment [13] amounted to 84%; in experiment [14], 66%; in [15] it was 94%; in experiment [16], 59%; in experiment [17], 86%; in [18], 58%. The residual activity was 112% in experiment [19] and 90% in [20].

With `C[C@@H](N)[C@H]1CC[C@H](C(=O)Nc2ccncc2)CC1`, the residual activity in experiment [2] turned out to be 87%; in experiment [3], 93%; in [5] it was 97%; in experiment [6] it was 66%; in [7] it was 99%; in experiment [8], 90%. The residual activity in [9] was 106%; in experiment [10], 93%; in experiment [11] it was 123%; in [12] it was 125%; in experiment [15] it was 100%; in [16], 89%. The residual activity in experiment [17] was found to be 107%; in [18], 92%; in experiment [19] it was 90%; in experiment [20], 90%.

For the compound `CC(=O)O/N=C1\C(=C2\C(=O)Nc3cc(Br)ccc32)Nc2ccccc21`, the residual activity in experiment [1] came to 96%; in experiment [2], 90%; in [3] it was 102%; in experiment [4], 89%; in experiment [5] it was 102%; in [6], 65%. Also, the residual activity was 82% in experiment [7]; 76% in experiment [8]; 104% in [9]; 86% in experiment [10]; 82% in experiment [11]; 50% in [12]. The residual activity in experiment [13] was 79%; in [14] it was 27%; in experiment [15] it was 23%; in [16], 4%; in [17], 17%; in [18], 4%. In addition, the values for the residual activity in [19] and in experiment [20] were 100% and 90%, respectively.

As for `Cc1cc(Nc2nc(-c3ccccc3)nc3ccccc23)n[nH]1`, the residual activity in [1] was 43%; in experiment [2] it was -2%; in [3], 21%; in experiment [4] it was -2%; in experiment [5], 10%; in experiment [6], 8%. The residual activity worked out at 53% in experiment [7]; 15% in experiment [8]; 102% in experiment [9]; 61% in experiment [11]; 13% in experiment [12]; 42% in experiment [14]. Moreover, the residual activity in experiment [15] amounted to 60%; in [16], 16%; in experiment [17], 63%; in experiment [18], 20%; in experiment [19], 47%; in [20] it was 15%.

For the compound `CCN(CC)CCCCN1c2ccccc2Oc2ccc(Cl)cc21`, the residual activity in [1] was 104%; in experiment [2], 103%; in experiment [3], 137%; in [4] it was 101%; in [5], 117%; in experiment [6] it was 127%. Moreover, the residual activity in [7] is 89%; in experiment [8], 92%; in experiment [9], 113%; in experiment [10] it was 102%; in experiment [11] it was 107%; in experiment [12], 89%. In addition, the residual activity in experiment [13] was found to be 106%; in [14] it was 93%; in experiment [15], 111%; in experiment [16], 97%; in experiment [17] it was 112%; in experiment [18] it was 112%. In addition, the figures for the residual activity in experiment [19] and in experiment [20] were 126% and 118%, respectively.

With `Nc1cccc(-c2cc3c(Oc4cccc(O)c4)ncnc3[nH]2)c1`, the residual activity in experiment [1] worked out at 101%; in experiment [2], 105%; in [5] it was 93%; in [6], 50%; in [7], 75%; in [8], 63%. The residual activity came out at 79% in [9]; 21% in experiment [10]; 88% in experiment [11]; 66% in experiment [12]; 75% in experiment [13]; 23% in [14]. For the same compound, the residual activity in [15] came out at 40%; in experiment [16] it was 10%; in [17], 42%; in experiment [18] it was 10%.

Turning to `N#Cc1cnc2cnc(NCc3cccnc3)cc2c1Nc1ccc(F)c(Cl)c1`, the residual activity in experiment [4] was 100%; in experiment [7], 84%; in experiment [8], 51%; in [9], 93%; in [10], 75%; in experiment [11] it was 42%. For the same compound, the residual activity in [12] is 26%; in [13], -2%; in experiment [14], 1%; in experiment [15], 0%; in experiment [16], -1%; in [17], -1%. The residual activity amounted to 0% in [18], 98% in experiment [19] and 102% in experiment [20].

One may read the residual activity as the signal under treatment as a percentage of the control signal.
